The nature of experiment [1]: BSK_4H_Eotaxin3: BioMAP Diversity Plus: 4H Assay for Eotaxin 3 Biomarker Activity (AID 2283000).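 As to outcome: CCL26 protein level quantified by ELISA in parallel with SRB cytotoxicity check.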 As to conditions: primary human endothelial cells (HUVEC); actives raise or lower the signal. The method in brief:
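Endothelial primary cells (human umbilical vein) exposed to compound for 24 h. ELISA detection of Eotaxin-3.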

Experiment [2] addresses human Peroxisome Proliferator-activated Receptor alpha (PPARa), PPARA (gene 5465) (UniProt Q07869). Kind of experiment: ATG_PPARa_TRANS: Attagene TRANS-FACTORIAL HepG2 Assay for human Peroxisome Proliferator-activated Receptor alpha (PPARa) (AID 2283001; active = hit-call score of the fitted dose curve at least 0.9, where 1 is the maximum;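 as to AC50: potency for gain of reporter signal over DMSO so agonist or activator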). The method in brief:
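Transfected HepG2 cells treated with test chemical for 24 h. RNA isolated, reverse-transcribed with oligo(dT), PCR-amplified, FAM-labelled and HpaI-digested. Fragments sized by capillary electrophoresis; gain-of-signal fit relative to DMSO.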

The target in experiment [3] is human Peroxisome Proliferator-activated Receptor delta (PPARd), PPARD (gene 5467) (UniProt Q03181). Kind of experiment: ATG_PPARd_TRANS: Attagene TRANS-FACTORIAL HepG2 Assay for human Peroxisome Proliferator-activated Receptor delta (PPARd) (AID 2283002; active = hit-call score of the fitted dose curve at least 0.9, where 1 is the maximum). The method in brief:
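Read-out is induced reporter mRNA, quantified by RT-PCR with fluorescent labelling and capillary electrophoresis after 24 h dosing. Cells are HepG2 transiently carrying multiple GAL4-UAS reporter units driven by exogenous NR-GAL4 chimeras; DMSO serves as baseline.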

Read-out in experiment [4]: Intercellular Adhesion Molecule 1 (ICAM1), ICAM1 (gene 3383)
Kind of experiment: BSK_3C_ICAM1: BioMAP Diversity Plus: 3C Assay for Intercellular Adhesion Molecule 1 (ICAM1) Biomarker Activity (AID 2283003). As to conditions: primary human endothelial cells (HUVEC); actives raise or lower the signal. The method in brief:
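Using DMSO as baseline, bidirectional curve fitting was applied to ICAM-1 ELISA signals from HUVEC in the 3C system, measured 24 h after compound addition.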

Experiment [5] can be described thus: BSK_3C_Proliferation: Cell Proliferation Assessment in the BioMAP Diversity Plus: 3C Assay (AID 2283006).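 As to AC50: potency may reflect either rise or fall in cell number versus DMSO.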 As to conditions: primary human endothelial cells (HUVEC). A digest of the protocol:
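Measured here: sulforhodamine B (0.1%) staining of TCA-fixed sub-confluent umbilical vein endothelial cultures 48 h post-dosing, absorbance 560 nm. DMSO served as negative control and baseline; both signal gain and loss were modelled.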

For experiment [6], the target named is Peroxisome proliferator-activated receptor gamma (Homo sapiens) (UniProt P37231). Kind of experiment: ATG_PPARg_TRANS: Attagene TRANS-FACTORIAL HepG2 Assay for human Peroxisome Proliferator-activated Receptor-gamma (PPARg) (AID 2283007; active = hit-call score of the fitted dose curve at least 0.9, where 1 is the maximum). The method in brief:
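A TRANS-format multiplexed reporter assay measures activity of an exogenous chimeric NR-Gal4 protein in HepG2 cells. After 24 h of chemical exposure, reporter transcripts are amplified, fluorescently labelled and sized by capillary electrophoresis, with gain of signal scored against DMSO.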

Experiment [7] concerns the target Nuclear receptor subfamily 1 group I member 2 (Homo sapiens) (UniProt O75469). Kind of experiment: ATG_PXR_TRANS: Attagene TRANS-FACTORIAL HepG2 Assay for human Pregnane X Receptor (PXR) (AID 2283008; active = hit-call score of the fitted dose curve at least 0.9, where 1 is the maximum). The method in brief:
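Transactivation by exogenous PXR–GAL4 fusion measured as reporter transcript induction after 24 h compound treatment of transfected human HepG2 cells. Read-out via RT-PCR and capillary electrophoresis of labelled fragments, fitted upward relative to DMSO.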

Experiment [8] deals with Retinoic acid receptor RXR-alpha (Homo sapiens) (UniProt P19793). Kind of experiment: ATG_RXRa_TRANS: Attagene TRANS-FACTORIAL HepG2 Assay for human Retinoid X Receptor alpha (RXRa) (AID 2283012; active = hit-call score of the fitted dose curve at least 0.9, where 1 is the maximum). The method in brief:
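Chimeric NR-GAL4 trans-activation in HepG2, 24 h treatment; reporter transcripts quantified by fluorescence on capillary electrophoresis, analysed for upward change from DMSO.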

Experiment [9] addresses human Retinoid X Receptor beta (RXRb), RXRB (gene 6257) (UniProt P28702). Kind of experiment: ATG_RXRb_TRANS: Attagene TRANS-FACTORIAL HepG2 Assay for human Retinoid X Receptor beta (RXRb) (AID 2283013; active = hit-call score of the fitted dose curve at least 0.9, where 1 is the maximum). The method in brief: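 After a 24 h incubation with test chemical, transfected HepG2 cells carrying NR-Gal4 fusions and GAL4-UAS reporter transcription units yield RNA whose reporter cDNA is FAM-labelled, HpaI-cut and sized by capillary electrophoresis; increases over DMSO are scored.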

Read-out in experiment [10]: E-selectin (Homo sapiens) (UniProt P16581)
Kind of experiment: BSK_3C_Eselectin: BioMAP Diversity Plus: 3C Assay for Eselectin Biomarker Activity (AID 2283015).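 Also: cell surface E-selectin protein quantified by ELISA 24 h after dosing.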 Particulars: primary human endothelial cells (HUVEC); actives raise or lower the signal. The method in brief: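 Human vascular endothelium from umbilical vein is exposed to test chemicals for 24 h. E-selectin levels are read by ELISA and compared with DMSO controls.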

Read-out in experiment [11]: Interleukin-1 alpha (IL1a), IL1A (gene 3552)
Kind of experiment: BSK_BE3C_IL1a: BioMAP Diversity Plus: BE3C Assay for Interleukin-1 alpha (IL1a) Biomarker Activity (AID 2283016). As to conditions: primary human bronchial epithelial cells; actives raise or lower the signal. The method in brief: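 Measured in human lung primary bronchial epithelial cells: IL-1a by ELISA at 24 h after dosing, with bidirectional fitting against DMSO.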

Read-out in experiment [12]: Monocyte Chemoattractant Protein-1 (MCP1), CCL2 (gene 6347)
Kind of experiment: BSK_4H_MCP1: BioMAP Diversity Plus: 4H Assay for Monocyte Chemoattractant Protein-1 (MCP1) Biomarker Activity (AID 2283018). As to conditions: primary human endothelial cells (HUVEC); actives raise or lower the signal. A digest of the protocol: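 Primary human umbilical vein endothelium is exposed to chemical for 24 h before MCP-1 is assayed by ELISA. Concentration-response fitted bidirectionally relative to DMSO.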

Read-out in experiment [13]: Interleukin-8 (IL8), CXCL8 (gene 3576)
Kind of experiment: BSK_3C_IL8: BioMAP Diversity Plus: 3C Assay for Interleukin-8 (IL8) Biomarker Activity (AID 2283020). As to conditions: primary human endothelial cells (HUVEC); actives raise or lower the signal. The method in brief:
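Using DMSO-treated wells as the baseline, bidirectional curve fitting was applied to ELISA-measured IL-8 from human umbilical vein endothelial cultures sampled 24 h after compound addition.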

Read-out in experiment [14]: Monokine induced gamma interferon (MIG), CXCL9 (gene 4283)
Kind of experiment: BSK_3C_MIG: BioMAP Diversity Plus: 3C Assay for Monokine induced gamma interferon (MIG) Biomarker Activity (AID 2283021). As to conditions: primary human endothelial cells (HUVEC); actives raise or lower the signal. The method in brief: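 ELISA-measured MIG in dosed HUVEC 3C cultures at 24 h, analysed by bidirectional fitting with DMSO defining baseline activity.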

For experiment [15], the target named is human Retinoic Acid Receptor beta (RARb), RARB (gene 5915) (UniProt P10826). Kind of experiment: ATG_RARb_TRANS: Attagene TRANS-FACTORIAL HepG2 Assay for human Retinoic Acid Receptor beta (AID 2283004; active = hit-call score of the fitted dose curve at least 0.9, where 1 is the maximum). The method in brief:
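HepG2, transient MRTU transfection, NR–Gal4 chimera, 24 h treatment; RT-PCR plus CE fluorescence detection of reporter mRNA; gain of signal vs DMSO.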

Experiment [16] concerns the target Retinoic acid receptor alpha (Homo sapiens) (UniProt P10276). Kind of experiment: ATG_RARa_TRANS: Attagene TRANS-FACTORIAL HepG2 Assay for human Retinoic Acid Receptor alpha (RARa) (AID 2283005; active = hit-call score of the fitted dose curve at least 0.9, where 1 is the maximum;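 as to AC50: potency for increased reporter signal meaning RARa activation over DMSO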). The method in brief: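 Reporter transcripts, measured by RT-PCR with fluorescent labeling and capillary electrophoresis after 24 h dosing, reflect activity of an exogenous human RARa–GAL4 fusion in transiently transfected HepG2. Fitted for increase relative to DMSO.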

Experiment [17] has as its target human Thyroid Receptor alpha (THRa1), THRA (gene 7067) (UniProt P10827). Kind of experiment: ATG_THRa1_TRANS: Attagene TRANS-FACTORIAL HepG2 Assay for human Thyroid Receptor alpha (THRa1) (AID 2283014; active = hit-call score of the fitted dose curve at least 0.9, where 1 is the maximum). The method in brief:
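First, HepG2 cells receive multiple GAL4-UAS reporter units and the chimeric receptor. They are then dosed for 24 h, after which RNA is reverse-transcribed, amplified, labelled, HpaI-cut and sized by capillary electrophoresis; gain relative to DMSO is scored.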

Experiment [18] deals with human RAR-related Orphan Receptor gamma (RORg), RORC (gene 6097) (UniProt P51449). Kind of experiment: ATG_RORg_TRANS: Attagene TRANS-FACTORIAL HepG2 Assay for human RAR-related Orphan Receptor gamma (RORg) (AID 2283011; active = hit-call score of the fitted dose curve at least 0.9, where 1 is the maximum). A digest of the protocol:
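Activity is scored as increase in GAL4-UAS reporter mRNA over DMSO, detected by fluorescent RT-PCR and capillary electrophoresis in HepG2 cells transiently expressing a RORg-Gal4 chimera, 24 h after dosing.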

Read-out in experiment [19]: Human Leukocyte Antigen - DR isotype (HLADR), HLA-DRA (gene 3122)
Kind of experiment: BSK_3C_HLADR: BioMAP Diversity Plus: 3C Assay for Human Leukocyte Antigen - DR isotype (HLADR) Biomarker Activity (AID 2283019). As to conditions: primary human endothelial cells (HUVEC); actives raise or lower the signal. A digest of the protocol: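 Endothelial cells from human umbilical vein are treated with test chemical; after 24 h, HLA-DR levels are measured by ELISA. Data are fitted in both directions using DMSO as the baseline.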

Read-out in experiment [20]: Monocyte Chemoattractant Protein-1 (MCP1), CCL2 (gene 6347)
Kind of experiment: BSK_3C_MCP1: BioMAP Diversity Plus: 3C Assay for Monocyte Chemoattractant Protein-1 (MCP1) Biomarker Activity (AID 2283017). As to conditions: primary human endothelial cells (HUVEC); actives raise or lower the signal. A digest of the protocol:
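Endothelial cells from human umbilical vein are dosed with chemical, cultured 24 h, then assayed for MCP-1 by ELISA; both increases and decreases are modelled against DMSO controls.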

Inconclusive results are not listed. Some compounds were tested as several samples or in several runs, with calls that do not always agree. The source made the active and inactive calls. The calls were made as follows, unless noted: active = hit-call score of the fitted dose curve at least 0.9, where 1 is the maximum; inactive = score below 0.9.

Sequence of human Peroxisome Proliferator-activated Receptor alpha (PPARa), PPARA (gene 5465) (Q07869 whole entry, looked up, the tested form may be a part): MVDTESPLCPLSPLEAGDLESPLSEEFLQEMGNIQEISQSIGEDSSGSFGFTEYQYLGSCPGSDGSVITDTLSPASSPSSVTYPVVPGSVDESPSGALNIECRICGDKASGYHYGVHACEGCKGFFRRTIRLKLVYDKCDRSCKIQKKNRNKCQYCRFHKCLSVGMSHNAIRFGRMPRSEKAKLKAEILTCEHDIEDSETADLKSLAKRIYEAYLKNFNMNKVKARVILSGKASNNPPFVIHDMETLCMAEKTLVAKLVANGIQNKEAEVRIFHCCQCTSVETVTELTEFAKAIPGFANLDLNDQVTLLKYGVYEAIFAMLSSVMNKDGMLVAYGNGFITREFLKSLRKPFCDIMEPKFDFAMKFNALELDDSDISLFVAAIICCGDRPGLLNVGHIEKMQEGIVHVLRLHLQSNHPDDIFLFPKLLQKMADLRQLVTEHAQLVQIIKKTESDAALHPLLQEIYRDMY
Sequence of human Retinoic Acid Receptor beta (RARb), RARB (gene 5915) (P10826 whole entry, looked up, the tested form may be a part): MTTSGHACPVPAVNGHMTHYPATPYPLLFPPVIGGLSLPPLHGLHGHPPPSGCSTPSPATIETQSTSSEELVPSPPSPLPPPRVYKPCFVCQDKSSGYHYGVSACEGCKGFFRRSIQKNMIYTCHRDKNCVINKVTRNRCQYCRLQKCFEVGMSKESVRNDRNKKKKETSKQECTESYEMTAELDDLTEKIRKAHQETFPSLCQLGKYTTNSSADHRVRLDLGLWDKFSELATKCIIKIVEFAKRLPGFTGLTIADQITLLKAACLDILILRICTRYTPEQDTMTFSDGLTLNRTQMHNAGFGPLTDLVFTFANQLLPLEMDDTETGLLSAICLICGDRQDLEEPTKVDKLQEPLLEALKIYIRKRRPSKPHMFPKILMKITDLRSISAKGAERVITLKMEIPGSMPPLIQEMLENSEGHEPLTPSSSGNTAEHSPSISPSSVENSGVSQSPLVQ
Sequence of Nuclear receptor subfamily 1 group I member 2 (Homo sapiens) (O75469 whole entry, looked up, the tested form may be a part): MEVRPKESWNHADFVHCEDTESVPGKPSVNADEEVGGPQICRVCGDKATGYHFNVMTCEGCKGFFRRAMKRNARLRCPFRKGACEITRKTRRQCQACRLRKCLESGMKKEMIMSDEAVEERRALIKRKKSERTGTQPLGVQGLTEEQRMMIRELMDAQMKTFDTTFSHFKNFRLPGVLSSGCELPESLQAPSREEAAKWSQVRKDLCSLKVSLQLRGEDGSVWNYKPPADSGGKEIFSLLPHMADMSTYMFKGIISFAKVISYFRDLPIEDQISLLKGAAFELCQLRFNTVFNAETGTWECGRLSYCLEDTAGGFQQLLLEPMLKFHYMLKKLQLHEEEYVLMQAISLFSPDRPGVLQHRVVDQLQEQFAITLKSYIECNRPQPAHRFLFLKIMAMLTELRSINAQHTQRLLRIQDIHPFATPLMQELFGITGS
Sequence of Retinoic acid receptor RXR-alpha (Homo sapiens) (P19793 whole entry, looked up, the tested form may be a part): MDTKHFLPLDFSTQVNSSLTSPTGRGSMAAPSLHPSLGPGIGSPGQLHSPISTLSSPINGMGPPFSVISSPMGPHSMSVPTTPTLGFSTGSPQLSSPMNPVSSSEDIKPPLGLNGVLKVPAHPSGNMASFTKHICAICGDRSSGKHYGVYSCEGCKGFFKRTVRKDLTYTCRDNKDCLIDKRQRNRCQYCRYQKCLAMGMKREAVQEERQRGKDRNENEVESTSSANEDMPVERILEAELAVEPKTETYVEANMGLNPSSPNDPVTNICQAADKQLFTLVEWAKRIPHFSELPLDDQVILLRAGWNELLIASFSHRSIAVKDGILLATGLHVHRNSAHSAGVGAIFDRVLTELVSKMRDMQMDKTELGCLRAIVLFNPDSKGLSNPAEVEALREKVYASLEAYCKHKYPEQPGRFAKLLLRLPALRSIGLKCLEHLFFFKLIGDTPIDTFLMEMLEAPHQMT
Sequence of human Retinoid X Receptor beta (RXRb), RXRB (gene 6257) (P28702 whole entry, looked up, the tested form may be a part): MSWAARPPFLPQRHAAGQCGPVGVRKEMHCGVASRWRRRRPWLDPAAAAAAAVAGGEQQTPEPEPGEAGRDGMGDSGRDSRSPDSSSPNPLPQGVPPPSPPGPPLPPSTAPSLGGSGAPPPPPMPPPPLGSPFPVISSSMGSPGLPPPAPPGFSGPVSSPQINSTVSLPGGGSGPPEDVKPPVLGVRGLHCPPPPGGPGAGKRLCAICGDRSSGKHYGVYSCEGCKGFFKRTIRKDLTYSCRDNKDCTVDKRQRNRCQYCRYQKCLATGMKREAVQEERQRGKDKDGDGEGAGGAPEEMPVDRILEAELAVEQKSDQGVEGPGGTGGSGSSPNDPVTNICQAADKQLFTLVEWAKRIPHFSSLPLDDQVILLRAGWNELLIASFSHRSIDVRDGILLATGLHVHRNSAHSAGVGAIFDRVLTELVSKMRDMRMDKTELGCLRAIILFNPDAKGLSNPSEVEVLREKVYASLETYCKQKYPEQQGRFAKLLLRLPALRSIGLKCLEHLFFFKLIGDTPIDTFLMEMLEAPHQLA
Sequence of human Peroxisome Proliferator-activated Receptor delta (PPARd), PPARD (gene 5467) (Q03181 whole entry, looked up, the tested form may be a part): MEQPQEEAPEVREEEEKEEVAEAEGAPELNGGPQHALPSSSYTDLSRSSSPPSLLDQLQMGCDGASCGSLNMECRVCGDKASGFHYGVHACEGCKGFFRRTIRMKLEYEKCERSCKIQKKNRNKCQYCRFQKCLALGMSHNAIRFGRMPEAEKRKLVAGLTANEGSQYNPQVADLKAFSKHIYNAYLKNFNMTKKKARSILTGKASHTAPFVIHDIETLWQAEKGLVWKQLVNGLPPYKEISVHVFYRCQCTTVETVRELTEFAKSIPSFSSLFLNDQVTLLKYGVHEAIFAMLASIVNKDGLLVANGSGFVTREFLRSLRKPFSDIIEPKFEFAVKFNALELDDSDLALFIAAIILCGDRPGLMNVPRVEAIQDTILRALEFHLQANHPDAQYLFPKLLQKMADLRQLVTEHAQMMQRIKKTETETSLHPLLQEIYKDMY
Sequence of human Thyroid Receptor alpha (THRa1), THRA (gene 7067) (P10827 whole entry, looked up, the tested form may be a part): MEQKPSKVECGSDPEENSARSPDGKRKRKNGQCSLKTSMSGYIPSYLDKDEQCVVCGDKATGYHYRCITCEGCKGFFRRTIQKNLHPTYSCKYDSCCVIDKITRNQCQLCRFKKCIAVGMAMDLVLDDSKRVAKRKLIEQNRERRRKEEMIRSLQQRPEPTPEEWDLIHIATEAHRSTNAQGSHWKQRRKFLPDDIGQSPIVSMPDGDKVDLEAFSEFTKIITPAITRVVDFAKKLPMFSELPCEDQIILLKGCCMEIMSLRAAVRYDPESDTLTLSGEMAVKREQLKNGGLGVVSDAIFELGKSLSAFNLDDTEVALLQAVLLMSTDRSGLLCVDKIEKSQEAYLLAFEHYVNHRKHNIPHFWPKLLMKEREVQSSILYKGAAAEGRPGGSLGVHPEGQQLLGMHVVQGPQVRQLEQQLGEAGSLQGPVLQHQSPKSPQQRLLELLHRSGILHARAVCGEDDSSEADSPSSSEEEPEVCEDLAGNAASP
Sequence of Peroxisome proliferator-activated receptor gamma (Homo sapiens) (P37231 whole entry, looked up, the tested form may be a part): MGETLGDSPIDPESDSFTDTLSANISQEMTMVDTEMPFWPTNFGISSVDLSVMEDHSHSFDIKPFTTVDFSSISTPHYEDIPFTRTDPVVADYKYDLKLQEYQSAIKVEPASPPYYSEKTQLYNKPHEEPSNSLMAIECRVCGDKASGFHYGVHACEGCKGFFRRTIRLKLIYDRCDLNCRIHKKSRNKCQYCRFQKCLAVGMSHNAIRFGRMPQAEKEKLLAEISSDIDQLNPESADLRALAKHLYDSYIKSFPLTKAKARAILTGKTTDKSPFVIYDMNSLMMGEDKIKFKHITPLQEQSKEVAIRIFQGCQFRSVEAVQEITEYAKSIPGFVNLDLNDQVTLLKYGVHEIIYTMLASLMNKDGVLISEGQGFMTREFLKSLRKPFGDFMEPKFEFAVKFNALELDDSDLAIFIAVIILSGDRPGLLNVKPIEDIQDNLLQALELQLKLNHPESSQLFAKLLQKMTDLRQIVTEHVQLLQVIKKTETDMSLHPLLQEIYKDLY
Sequence of E-selectin (Homo sapiens) (P16581 whole entry, looked up): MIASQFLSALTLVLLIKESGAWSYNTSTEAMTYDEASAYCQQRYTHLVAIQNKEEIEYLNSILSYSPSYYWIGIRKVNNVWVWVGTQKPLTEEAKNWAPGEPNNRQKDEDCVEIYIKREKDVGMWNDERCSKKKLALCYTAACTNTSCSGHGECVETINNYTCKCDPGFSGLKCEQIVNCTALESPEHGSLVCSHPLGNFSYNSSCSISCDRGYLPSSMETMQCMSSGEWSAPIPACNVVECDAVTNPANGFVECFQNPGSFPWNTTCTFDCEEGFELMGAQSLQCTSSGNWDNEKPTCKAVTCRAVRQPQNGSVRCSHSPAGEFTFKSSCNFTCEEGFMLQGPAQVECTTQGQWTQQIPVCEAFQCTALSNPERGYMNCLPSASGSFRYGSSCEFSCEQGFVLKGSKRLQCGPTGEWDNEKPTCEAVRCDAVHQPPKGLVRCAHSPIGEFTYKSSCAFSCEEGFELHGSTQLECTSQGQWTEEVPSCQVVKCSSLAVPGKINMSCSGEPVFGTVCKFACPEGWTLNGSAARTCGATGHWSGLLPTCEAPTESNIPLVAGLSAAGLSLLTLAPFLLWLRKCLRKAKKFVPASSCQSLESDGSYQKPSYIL
Sequence of Retinoic acid receptor alpha (Homo sapiens) (P10276 whole entry, looked up, the tested form may be a part): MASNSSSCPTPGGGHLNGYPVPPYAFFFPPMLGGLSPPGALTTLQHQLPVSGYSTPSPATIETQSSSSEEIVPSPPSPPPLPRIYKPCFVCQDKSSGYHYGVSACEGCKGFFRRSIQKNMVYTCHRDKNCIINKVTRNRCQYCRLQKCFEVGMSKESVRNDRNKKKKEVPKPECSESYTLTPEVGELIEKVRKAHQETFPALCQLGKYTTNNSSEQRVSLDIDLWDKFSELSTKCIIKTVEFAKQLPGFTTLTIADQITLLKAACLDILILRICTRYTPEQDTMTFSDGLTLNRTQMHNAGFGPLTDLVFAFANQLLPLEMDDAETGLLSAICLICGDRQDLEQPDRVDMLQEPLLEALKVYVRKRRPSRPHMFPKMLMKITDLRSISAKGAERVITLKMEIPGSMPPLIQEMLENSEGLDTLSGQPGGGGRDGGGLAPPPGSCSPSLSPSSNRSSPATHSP

As for `CCCCCCOC(=O)c1ccccc1C(=O)OCCCCCC`, the outcome in [1], in experiment [2], in experiment [3], in [4], in experiment [8] and in experiment [9] was inactive. The outcome in experiment [10], in experiment [11], in [12] and in experiment [14] was inactive. For the same compound, the half-maximal activity concentration (AC50) in experiment [5] was 14.6 µM (active); in [6] it was 12.9 µM (active); in [7], 4.17 µM (active); in experiment [13] it was 31.1 µM (active).
Take `ClC1=C(Cl)[C@]2(Cl)[C@@H]3[C@H]4C[C@H]([C@@H]5O[C@H]45)[C@@H]3[C@@]1(Cl)C2(Cl)Cl`: the outcome in experiment [1], in experiment [2], in experiment [4], in experiment [16], in [6] and in experiment [7] was inactive. Moreover, the compound was called inactive in experiment [8], in experiment [9], in [17], in [10], in [11] and in [13]. In addition, the result in experiment [14] was inactive. The AC50 in experiment [15] is 0.859 µM (active); in experiment [5], 8.62 µM (active); in [12], 5.75 µM (active).
As to `OCC(O)CO`, the AC50 is 36.7 µM (active) in [2] and 50 µM (active) in [6]. Further, the outcome in [3], in experiment [15], in experiment [16], in [6], in experiment [7] and in experiment [18] was inactive. For the same compound, the result in experiment [8] and in experiment [9] was inactive.
In the case of `CO/C=C(/C(=O)OC)c1ccccc1COc1cccc(C(F)(F)F)n1`, the AC50 is 16.5 µM (active) in experiment [1]; 1.82 µM (active) in experiment [5]; 5.74 µM (active) in experiment [6]; 0.264 µM (active) in experiment [7]; 13.2 µM (active) in experiment [9]; 9.84 µM (active) in experiment [19]. In addition, in experiment [13], the AC50 was 10.1 µM (active). The outcome in experiment [4], in experiment [8], in [17], in experiment [11], in [12] and in experiment [14] was inactive.
Take `ClC1=C(Cl)[C@]2(Cl)[C@@H]3[C@@H]4C[C@@H]([C@H]5O[C@@H]45)[C@@H]3[C@@]1(Cl)C2(Cl)Cl`: the outcome in [1], in [3], in experiment [4], in [15], in experiment [6] and in experiment [8] was inactive. Also, the outcome in experiment [10], in experiment [11], in [13] and in experiment [14] was inactive. The AC50 in experiment [16] was 0.855 µM (active); in experiment [5], 14.5 µM (active); in [7], 2.84 µM (active); in [9], 24.4 µM (active); in [19], 20 µM (active).
Take `C=CC(N)=O`: the outcome in [1], in [4], in experiment [15], in experiment [16], in [5] and in [7] was inactive. In addition, the outcome in experiment [11], in experiment [12], in experiment [13] and in experiment [14] was inactive. The AC50 was 157 µM (active) in [8] and 15.8 µM (active) in experiment [9].
Regarding `Oc1ccc(Cl)cc1Cl`, the outcome in experiment [1], in experiment [2], in [4], in [5], in experiment [6] and in experiment [17] was inactive. In addition, the outcome in [11], in experiment [12], in experiment [13] and in experiment [14] was inactive.
Consider `CC(c1ccc(O)cc1)(c1ccc(O)cc1)c1ccc(O)cc1`, for which the AC50 in [1] was 31.4 µM (active); in [5], 28 µM (active); in [7], 2.93 µM (active); in [11] it was 6.69 µM (active); in [20] it was 31.1 µM (active); in experiment [12] it was 18.9 µM (active). For the same compound, the result in experiment [3], in experiment [4], in experiment [6], in [8], in experiment [13] and in experiment [14] was inactive.

One may read the AC50 as the concentration giving half of the maximal activity seen.

The record behind these values is PubChem BioAssay (EPA / NIEHS).
